This note sets out measurements from PubChem BioAssay (NCI).

Each structure is given as a SMILES string. The panel holds about 83,000 compounds, 20% with a hit somewhere; the sample as a whole holds those more often.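 Assay: single dose, 48 h. Readout: percent growth (0 = no net growth; negative = cell death). Active: <10.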 Values without a mark were called inactive. The source made the active and inactive calls.

Some test systems named below: T-47D breast; BT-549 breast; SW-620 colon; MCF7 breast; HCT-116 colon; HCC-2998 colon; KM12 colon; MDA-MB-435 melanoma.
What all share (test): NCI-60 one-dose screen, 48 h (100 = growth as untreated, 0 = no growth, -100 = all killed)
Common to all, as to settings: 10 µM unless noted

Consider `c1ccc(Oc2c3ccccc3nc3ccccc23)cc1`, for which the growth in the assay with T-47D breast was 56.2%; in the assay on BT-549 breast, 25.2%; in the assay with SW-620 colon it was 19.2%; with MCF7 breast, 14.2%; with HCT-116 colon it was -25.7% (active); in the assay on HCC-2998 colon, 20.9%. The growth with KM12 colon was 0.624% (active).
For `CC(=O)N(C(C)=O)c1ccc(C)cc1`, the growth in the assay on T-47D breast was 102%; with BT-549 breast, 101%; with SW-620 colon, 102%; in the assay on MCF7 breast, 87.6%; with HCT-116 colon, 117%; with HCC-2998 colon, 98.2%. Also, the growth in the assay with KM12 colon is 103%.
In the case of `S=c1nc2[nH]c3ccccc3c2n[nH]1`, the growth with T-47D breast was 88.2%; in the assay on BT-549 breast, 102%; in the assay with SW-620 colon it was 95%; in the assay on MCF7 breast, 92.2%; in the assay on HCT-116 colon, 96.4%; in the assay on HCC-2998 colon it was 102%. For the same compound, the growth in the assay with KM12 colon is 130%.
For the compound `CC(C)OCC(CCl)OC(=O)Nc1ccccc1` (centres undefined), the growth was 100% in the assay on T-47D breast; 107% in the assay on MDA-MB-435 melanoma; 112% in the assay on SW-620 colon; 96.9% in the assay on MCF7 breast; 108% in the assay on HCT-116 colon; 95.6% with HCC-2998 colon. In the assay with KM12 colon, the growth was 96.6%.
Turning to `Cc1nc(O)cc(=O)[nH]1`, the growth with T-47D breast was 113%; in the assay with MDA-MB-435 melanoma it was 126%; in the assay on SW-620 colon it was 109%; in the assay on MCF7 breast, 101%; in the assay with HCT-116 colon, 113%; with HCC-2998 colon, 110%. Further, the growth with KM12 colon was 110%.
Take `COc1ccc(C2CCCCC2=O)cc1` (centres undefined): the growth in the assay with T-47D breast is 100%; with BT-549 breast, 111%; in the assay on SW-620 colon it was 104%; in the assay with MCF7 breast, 103%; in the assay with HCT-116 colon, 106%; with HCC-2998 colon, 107%. The growth in the assay with KM12 colon was 112%.
For `Cc1cc2nc(C)c(C)nc2cc1C`, the growth in the assay on T-47D breast was 99.5%; in the assay with MDA-MB-435 melanoma, 105%; in the assay on SW-620 colon it was 111%; with MCF7 breast it was 90.7%; in the assay with HCT-116 colon it was 112%; in the assay on HCC-2998 colon it was 110%. The growth in the assay with KM12 colon is 108%.
Take `c1ccc2c(NCCCN3CCN(CCCNc4c5ccccc5nc5ccccc45)CC3)c3ccccc3nc2c1`: the growth with T-47D breast was -7.72% [100 µM] (active); in the assay on BT-549 breast, -61.4% [100 µM] (active); in the assay with SW-620 colon, -22.7% [100 µM] (active); with MCF7 breast, -56.5% [100 µM] (active); in the assay on HCT-116 colon, -49.6% [100 µM] (active); in the assay with HCC-2998 colon, -76.6% [100 µM] (active). Moreover, the growth in the assay with KM12 colon is -14.9% [100 µM] (active).
Regarding `Oc1ccc(CCC2CCNc3ccccc32)cc1` (centres undefined), the growth in the assay on T-47D breast is 63.9%; with BT-549 breast it was 47.2%; in the assay on SW-620 colon, 97.2%; in the assay with MCF7 breast, 98.6%; with HCT-116 colon, 89.3%; in the assay with HCC-2998 colon, 102%. Moreover, the growth in the assay with KM12 colon was 88.4%.
Regarding `C/C(Cc1ccccc1)=N\O`, the growth in the assay on T-47D breast is 117%; in the assay with BT-549 breast it was 107%; in the assay on SW-620 colon it was 98.4%; with MCF7 breast, 107%; with HCT-116 colon, 101%; with KM12 colon, 103%.
Consider `NS(=O)(=O)c1cc(=O)[nH]c(=O)[nH]1`, for which the growth in the assay on T-47D breast was 113%; in the assay on BT-549 breast, 107%; in the assay on SW-620 colon it was 109%; with MCF7 breast, 101%; with HCT-116 colon it was 105%; in the assay on HCC-2998 colon, 121%. The growth in the assay on KM12 colon is 104%.
Turning to `CC1CC(C)S(=O)(=O)C1` (centres undefined), the growth in the assay on T-47D breast is 109%; in the assay with BT-549 breast, 103%; in the assay on SW-620 colon it was 108%; in the assay on MCF7 breast, 102%; with HCT-116 colon, 114%; in the assay on HCC-2998 colon, 99%. The growth with KM12 colon is 102%.
For `Cc1ccc(NCN2C(=O)c3ccccc3C2=O)c(C)n1`, the growth with T-47D breast was 119%; in the assay with BT-549 breast, 108%; in the assay on SW-620 colon, 108%; in the assay on MCF7 breast it was 112%; in the assay on HCT-116 colon it was 101%; in the assay with HCC-2998 colon, 106%. Besides, in the assay on KM12 colon, the growth was 99.5%.
On to `NC(CO)(CO)c1ccccc1`, for which the growth in the assay on T-47D breast was 99.7%; with MDA-MB-435 melanoma it was 98.4%; in the assay with SW-620 colon it was 96.9%; with MCF7 breast, 95.9%; in the assay with HCT-116 colon, 101%; in the assay on HCC-2998 colon it was 110%.
For the compound `CCOC(=O)CO`, the growth with T-47D breast is 97.7%; with MDA-MB-435 melanoma it was 104%; with SW-620 colon, 110%; in the assay on MCF7 breast, 97.5%; in the assay on HCT-116 colon, 102%; in the assay with HCC-2998 colon it was 103%. Also, in the assay with KM12 colon, the growth was 109%.
For the compound `CC(O)C(F)(F)C(F)(F)C(F)(F)F` (centres undefined), the growth in the assay on T-47D breast is 110%; with BT-549 breast, 107%; with SW-620 colon, 101%; with HCT-116 colon, 100%; in the assay on HCC-2998 colon it was 111%; in the assay with KM12 colon, 114%.
As to `Oc1cc2ccccc2c(-c2c(O)c(O)cc3ccccc23)c1O`, the growth in the assay on T-47D breast was 25.7%; in the assay with MDA-MB-435 melanoma, 10.5%; in the assay with SW-620 colon it was 49.4%; in the assay with MCF7 breast, 12.3%; in the assay on HCT-116 colon, 29%; in the assay on HCC-2998 colon, 38.6%. In addition, the growth with KM12 colon was 52.5%.
With `CCCCc1ccc2nc(NC(=O)OC)[nH]c2c1`, the growth was 76.8% with T-47D breast; 31.1% in the assay on BT-549 breast; 14.4% in the assay with SW-620 colon; 12.8% in the assay with MCF7 breast; 7.36% (active) with HCT-116 colon; -43.3% (active) in the assay on HCC-2998 colon. In addition, in the assay with KM12 colon, the growth is -12.2% (active).
Take `Cc1ccccc1CC(N)C(=O)O` (centres undefined): the growth in the assay with T-47D breast is 103%; in the assay on BT-549 breast it was 106%; in the assay on SW-620 colon it was 121%; in the assay on HCT-116 colon, 106%; in the assay on HCC-2998 colon, 117%; in the assay on KM12 colon it was 119%.
